We go through 36 compounds from ChEMBL document CHEMBL1157539, “Thousands of chemical starting points for antimalarial lead identification” (Nature, 2010).

Each structure is given as a SMILES string.

The subject of this test is Plasmodium falciparum. The test can be described thus: GSK_TCMDC: Inhibition of Plasmodium falciparum 3D7 in whole red blood cells, using parasite LDH activity as an index of growth. Test compounds present at 2uM. Type of test: functional.
For the compound `CCN(CC)/C(=N/C(=N)NCc1ccc(Cl)cc1Cl)NCCCCCCN/C(=N\C(=N)NCc1ccc(Cl)cc1Cl)N(CC)CC`, the Inhibition worked out at 100%.

Compound `COC(=O)Cn1c(C2CCN(CC3CCN(C(=O)/C=C/c4ccc(Cl)c(Cl)c4)CC3)CC2)nc2ccccc21` had an Inhibition of 86%.

Take `Br.CC1(C)NC(N)=NC(=N)N1OCCOc1cccc(C(F)(F)F)c1`: the Inhibition stood at 93%.

In turn, `O=C(NCCN1CCCC1)N1CCCN(c2ncnc3cc(-c4ccc(Cl)cc4)sc23)CC1.O=C(O)C(F)(F)F` gave an Inhibition of 96%.

Regarding `Cc1cccc2nc(-c3ccc(-c4ccc(NC(=O)c5cncn5C)cc4)s3)[nH]c12`, the Inhibition was 100%.

Compound `COc1cc(F)c2nccc([C@@H](O)CN3CCC(NC(=O)OCc4ccccc4)C(F)C3)c2c1` (stereo partly specified) gave an Inhibition of 99%.

Turning to `CCc1cc2c(=O)c(-c3nc(C)cs3)c(N)oc2c(CN2CCCCC2)c1O`, the Inhibition stood at 99%.

With `Clc1cc(Nc2ncnc3cc(C#C[C@H]4CCCN4)sc23)cc2nc(Cc3ccccc3)[nH]c12.O=C(O)C(F)(F)F`, the Inhibition is 91%.

`Cl.O=C(Nc1ccc(NC2=NCCN2)cc1)c1ccc(C(=O)Nc2ccc(NC3=NCCN3)cc2)cc1` gave an Inhibition of 91%.

`O=C(Nc1cccc(CN2CCCN(CC3CC3)CC2)c1)c1ccc(Cl)c(Cl)c1.O=C(O)C(F)(F)F` displayed an Inhibition of 92%.

Take `COC(=O)[C@@H](NC(=O)[C@H](Cc1ccc(OC)c(OC)c1)Nc1ccc(C#N)c2ccccc12)c1ccc(O)cc1.O=C(O)C(F)(F)F`: the Inhibition is 100%.

In the case of `CCCc1cc(Cc2cnc(N)nc2N)ccc1OCCCCCC(=O)OCC`, the Inhibition was 97%.

In turn, `CC(C)[C@@H](C(=O)NCc1cccc(C(F)(F)F)c1)N1C(=O)CCC1C(=O)Nc1ccc([N+](=O)[O-])cc1` (stereo partly specified) showed an Inhibition of 94%.

The compound `O=C(/C=C/c1ccc(Cl)c(Cl)c1)NCCCCCN1CCC(CCNC(=O)/C=C/c2ccc(Cl)c(Cl)c2)CC1` registered an Inhibition of 100%.

Take `O=C(NCc1ccc(Cl)c(Cl)c1)c1ccc(-c2nc3cc(F)c(F)cc3[nH]2)cc1`: the Inhibition stood at 81%.

Compound `Cc1nc(-c2ccccc2)nc(N2CCN(C(=O)c3ccco3)CC2)c1Cc1ccccc1F` had an Inhibition of 95%.

The compound `CC1(C)N=C(NC(=O)Nc2ccc([N+](=O)[O-])cc2)N=C(N)N1OCc1cccc2ccccc12` gave an Inhibition of 97%.

Turning to `O=C(Nc1ccc(C(F)(F)F)cc1)c1ccc(S(=O)(=O)NC2CCN(CC3CCCCC3)C2)cc1.O=C(O)C(F)(F)F` (stereo unspecified), the Inhibition was 99%.

Consider `Fc1ccc2[nH]c3c(NCCN4CCCCC4)ncnc3c2c1`, for which the Inhibition is on record as 99%.

Take `CN(C)CCCNCCS(=O)(=O)c1cccc(Nc2ccc(-c3cccc(N(C)C)c3)cn2)c1`: the Inhibition is 98%.

The compound `COc1ccc(-c2cccc(NC(=O)c3ccc(F)cc3)c2)cc1CNC(C)C.O=C(O)C(F)(F)F` showed an Inhibition of 83%.

The compound `COc1ccccc1Cc1nc2ccccc2nc1SCC(=O)Nc1cccc(C(F)(F)F)c1` showed an Inhibition of 97%.

In the case of `CCN1CCN(c2cc(C)c3cc(NC(=O)c4cc(OC)cc(OC)c4)ccc3n2)CC1`, the Inhibition was determined as 100%.

As to `CC[C@H](C)CNC(=O)c1cccc(-c2cccc(CNCC3CNCCCO3)c2)n1.O=C(O)C(F)(F)F` (stereo partly specified), the Inhibition was determined as 91%.

`COc1ccc(Nc2nccc(N3CCC(NC(=O)C(C)c4ccc(Cl)cc4)CC3)n2)cc1` (stereo unspecified) showed an Inhibition of 94%.

Take `CC(=O)c1sc(Cc2nc3ccccc3s2)nc1C`: the Inhibition amounted to 94%.

`COc1ccc(/C=C/C(=O)NCCCCCN2CCC(c3c[nH]c4ccccc34)CC2)cc1O`: the Inhibition was 91%.

`CCNC(=O)Nc1cccc(-c2ccc(-c3nc4cccc(C)c4[nH]3)s2)c1` yielded an Inhibition of 96%.

Compound `Cc1cc(N[C@@H](CC(C)C)C(=O)NCc2cccc(F)c2)nc(NCCc2ccc(F)cc2)n1.O=C(O)C(F)(F)F` gave an Inhibition of 90%.

As to `Oc1c(C(Nc2ccccn2)c2ccc(Cl)cc2Cl)ccc2cccnc12` (stereo unspecified), the Inhibition came out at 88%.

Compound `CCN(CC)CCOC(=O)c1ccc(NC(=O)c2cn(-c3ccccc3)nc2-c2cccs2)cc1.Cl` had an Inhibition of 100%.

`Cc1ccc(Cc2cnc(CN3CCCCC3)c(O)c2)cc1.Cl` showed an Inhibition of 93%.

As for `COc1ccccc1N1CCN(C(C(=O)NCc2ccc3c(c2)OCO3)c2ccc(C)cc2)CC1` (stereo unspecified), the Inhibition is on record as 85%.

`CC(=O)O.Nc1nc(N)c2cc3ccc(OCc4ccccc4)cc3nc2n1` displayed an Inhibition of 100%.

For the compound `Cc1cccc(C(=O)Nc2ccc(N3CCCN(Cc4cccc(O)c4)CC3)cc2)c1.O=C(O)C(F)(F)F`, the Inhibition is reported as 92%.

Consider `CC(C)N1CCN(C(=O)c2ccc(CNCCCN3CCN(c4ccccc4C(F)(F)F)CC3)s2)CC1.Cl`, for which the Inhibition is 98%.
